Out of some 13,000 compounds screened, about 3,200 (25%) showed an effect of 50% or more. The list shows a part of the results.

For the assay, the system named is P. falciparum stage V gametocytes. Further details: BacTiter-Glo ATP luminescence viability of purified stage V gametocytes in 384-well plates, per cent inhibition versus DMSO. As to conditions: 48 h, 5 µM; inhibitor.
By % Inhibition is commonly meant the drop in the measured response relative to a control, in per cent. For `OC(CNCc1cccc(Oc2ccc(Cl)cc2)c1)c1cc(C(F)(F)F)cc(C(F)(F)F)c1` (stereo not drawn) [TCMDC-140302], the “% Inhibition” value is given as 49.58%. As for `Cc1cc(N[C@@H](Cc2ccccc2)C(=O)NCc2cccc(F)c2)nc(NCCc2cccs2)n1` [TCMDC-134812], the figure is 147.6%; as for `CC(C)NCc1cccc(-c2ccc(NS(=O)(=O)c3cccc4cccnc34)cc2)c1` [TCMDC-136480], 43.51%; as for `O=C(/C=C/c1ccc2ccccc2c1)NCC1(c2ccc(-c3ccccc3)cc2)CCOCC1` [TCMDC-134257], 16.18%. As for `CN(C)CCc1coc2ccc(C(=O)Nc3ccc(-c4ccc(O)cc4)cc3)cc12` [TCMDC-132005], the figure is -54.25%. Consider `N#Cc1cccc(NC(=O)Nc2cccc(-c3cccc(-c4nc5ccc(C(F)(F)F)cc5[nH]4)c3)c2)c1` [TCMDC-133195], for which the “% Inhibition” value is listed as -34.96%. As for `O=C(NCC1CCN(CC2CCCCC2)C1)c1cc(-c2cccc(C(F)(F)F)c2)cs1.O=C(O)C(F)(F)F` (stereo not drawn) [TCMDC-134422], the figure is 101.5%; as for `Cc1ccnc2nc(C(=O)Nc3cc(C(F)(F)F)ccc3N3CCCCC3)nn12` [TCMDC-124492], -24.2%; as for `COc1ccc(CNCc2ccc(-c3cccc(-c4nc5ccccc5[nH]4)c3)cc2)cc1.O=C(O)C(F)(F)F` [TCMDC-132546], 33.45%. For `Cc1cc(NCCCN2CCCC2=O)n2c(nc3ccccc32)c1C#N` [TCMDC-124485], the “% Inhibition” value is given as -25.7%.

On to `Cc1ccc(CON2C(N)=NC(N)=NC23CCCCC3)c2ccccc12` [TCMDC-131589], for which the “% Inhibition” value was 35.49%. As for `COc1ccc(CCNCC(O)c2cccc(Br)c2)c(Cl)c1OC` (stereo not drawn) [TCMDC-125478], the figure is 12.88%; as for `CCC[C@@H]1CCN[C@H]([C@H](O)c2ccnc3ccc(OC)cc23)C1` [TCMDC-138233], -1.678%; as for `CC(CON1C(N)=NC(N)=NC1(C)C)c1ccc(Cl)cc1Cl` (stereo not drawn) [TCMDC-131687], 1.916%. Take `Cc1cc(C(=O)NCc2ccc(-c3c(C)noc3C)cc2)n(-c2ccccc2)n1` [TCMDC-133780]: the “% Inhibition” value is recorded as 16.41%. For the compound `CCCCNCC(O)COc1ccccc1-c1ccc(N/N=C/c2cccc3ccccc23)nn1` (stereo not drawn) [TCMDC-139416], the “% Inhibition” value was determined as 102.4%. Take `O=C(NCc1cccc(F)c1)Nc1ccc(-c2cccc(-c3nc4ccc(F)cc4[nH]3)c2)cc1` [TCMDC-133296]: the “% Inhibition” value was found to be 0.06231%. As for `CCc1ccccc1NC(=O)CN1CCN(c2ncnc3scc(-c4ccc(F)cc4)c23)CC1` [TCMDC-125248], the figure is -17.47%. Regarding `O=C(CCc1cnc[nH]1)Nc1ccc(-c2ccc(-c3nc4ccccc4[nH]3)cc2)cc1` [TCMDC-132156], the “% Inhibition” value is -24.85%. As for `COc1cc(Cc2cnc(N)nc2N)cc(OC(C)C)c1OC` [TCMDC-137645], the figure is -10.21%; as for `COc1ccc(C=NNc2nc(-c3ccccc3)cc(=O)[nH]2)cc1OC` [TCMDC-124217], 8.014%. Turning to `CC(=O)Nc1ccc(COc2ccc(Nc3ccnc4cc(-c5ccccn5)ccc34)cc2)cc1` [TCMDC-138206], the “% Inhibition” value stood at 116.6%. Consider `CS(=O)(=O)c1cccc2sc(N3CCN(C(=O)c4ccc([N+](=O)[O-])o4)CC3)nc12` [TCMDC-124930], for which the “% Inhibition” value was determined as 105%. Under `CN(C)c1ccc(-c2csc(C(=O)NCC3CCN(CCC(C)(C)C)C3)c2)cc1` (stereo not drawn) [TCMDC-134427] stands 60.6%; under `O=C(Nc1cccc(-c2nn3ccccc3c2-c2ccnc(Nc3cccc(F)c3)n2)c1)C1CCCCC1` [TCMDC-135770], -93.68%. On to `c1cc(CNCC2CCCO2)cc(-c2csc(-c3nc4ccccc4[nH]3)c2)c1` (stereo not drawn) [TCMDC-133108], for which the “% Inhibition” value was determined as -15.46%. Under `Cc1cc(NC(=O)NCCN2CCC(NC(=O)c3ccc(Cl)cc3)CC2)c2ccccc2n1` [TCMDC-136171] stands -56.82%. As for `COc1ccc(Nc2ncc3c(-c4cccc(NC(=O)CC(C)C)c4)c[nH]c3n2)cc1OC` [TCMDC-135246], the “% Inhibition” value came out at 51.08%. Regarding `COc1ccc(NC(=O)Nc2ccc(-c3ccc(-c4nc5cccc(C)c5[nH]4)s3)cc2)cc1` [TCMDC-133243], the “% Inhibition” value is given as -2.294%. `Cc1cc(NC(=O)[C@H](CC(C)C)Nc2ccc(C#N)c3ccccc23)ccc1F` [TCMDC-136623]: the “% Inhibition” value turned out to be -63.41%. As for `O=C(NCCCN1CCCCC1)c1ccc(Nc2nccc(Nc3ccc(Oc4ccccc4)cc3)n2)cc1` [TCMDC-138609], the figure is -10.89%. On to `CC(C)(CNCc1cc(Cl)cc(Cl)c1)c1nc(-c2ccc(Cl)c(O)c2)c(-c2ccnc(N)n2)[nH]1` [TCMDC-141164], for which the “% Inhibition” value stood at -8.339%. In the case of `O=C(O)C(F)(F)F.c1ccc(CCNCc2ccc(-c3cccc(-c4nc5ccccc5[nH]4)c3)cc2)nc1` [TCMDC-132537], the “% Inhibition” value turned out to be 93.06%.

Turning to `Cc1cc(N[C@@H](CC(C)C)C(=O)Nc2ccccc2)nc(NCC2CCCCC2)n1` [TCMDC-134921], the “% Inhibition” value is -51.59%. Under `COc1ccc(CNCc2ccc(-c3ccc(CNCCc4ccccc4)cn3)cc2)cn1` [TCMDC-141647] stands 26.41%; under `c1ccc(-c2nc(NCCCn3ccnc3)cc(-c3ccncc3)n2)cc1` [TCMDC-125417], 49.28%.

On to `CC(C)CNCc1cccc(-c2cccc(CN(CCCN3CCN(C)CC3)C(=O)Nc3ccccc3)c2)c1` [TCMDC-140593], for which the “% Inhibition” value is 80.6%. With `O=C(NCCN1CCCC1)c1cccc(-c2ccc(-c3nc4ccccc4[nH]3)cc2)c1` [TCMDC-132324], the “% Inhibition” value is on record as -2.761%. On to `c1ccc(Oc2ccc(Nc3nncc4ccccc34)cc2)cc1` [TCMDC-137229], for which the “% Inhibition” value is 25.45%.

Consider `COc1ccc(-c2cccc(NC(=O)c3cccc(C#N)c3)c2)cc1CN(C)CCN(C)C` [TCMDC-133339], for which the “% Inhibition” value is given as 13.46%. As for `CC(C)C(NC(=O)c1c(F)cccc1F)C(=O)Nc1ccc(Cc2nc3ccccc3s2)cc1` (stereo not drawn) [TCMDC-125462], the figure is -3.098%. As for `COc1cccc(CN2CCC(CCOC(c3ccccc3)c3ccc(Cl)cc3)CC2)c1O` (stereo not drawn) [TCMDC-136040], the “% Inhibition” value was -76.2%. Under `CC(C)(C)OC(=O)N1CCN(c2ccccc2NC(=O)c2cccc(C(F)(F)F)c2Oc2ccc(F)cc2)CC1` [TCMDC-140951] stands -16.31%; under `COc1ccc(CNCc2ccc(-c3ccc(-c4nc5cccc(C)c5[nH]4)cc3)cc2)cc1.O=C(O)C(F)(F)F` [TCMDC-132720], -4.275%. In the case of `COc1cc2nc(Nc3ccc4c(ccn4Cc4ccccc4)c3)nc(Nc3ccc4c(ccn4Cc4ccccc4)c3)c2cc1OC` [TCMDC-138237], the “% Inhibition” value is reported as 94.63%.

For `COc1ccc(C#Cc2ccc(-c3c(C)[nH]c(C)c(Cl)c3=O)cc2)cc1` [TCMDC-135655], the “% Inhibition” value stood at 67.24%. For the compound `CC(CN(C)C)C(=O)Nc1ccc(-c2csc(-c3nc4ccccc4[nH]3)c2)cc1` (stereo not drawn) [TCMDC-132390], the “% Inhibition” value was 44.44%. As for `Cc1cc(=O)c(-c2ccc(Oc3cccc(OC(F)(F)F)c3)cc2)c(C)[nH]1` [TCMDC-137266], the figure is 80.76%. For `O=C(Nc1cccc(C(F)(F)F)c1)c1cccc(S(=O)(=O)NC2CCN(CC3CCCCC3)C2)c1` (stereo not drawn) [TCMDC-132487], the “% Inhibition” value amounted to 9.75%. As for `COc1c(CN2CCCC2)cccc1-c1cc2c(-c3ccc(C(=O)O)c(C(C)C)c3)ccnc2[nH]1` [TCMDC-135050], the figure is 69.12%. In the case of `CCCCCCc1cc(O)c2c3c(c(=O)oc2c1)CCN(C)C3` [TCMDC-124193], the “% Inhibition” value came to 9.848%. Consider `Nc1ncc(-c2ccsc2)c2ccc(-c3cnc[nH]3)cc12` [TCMDC-135369], for which the “% Inhibition” value was -1.546%. `CC1(C)N=C(N)N=C(N)N1OCc1ccc2c(c1)OCO2` [TCMDC-131581]: the “% Inhibition” value is recorded as 47.46%. Take `COc1ccc(C=CC(=O)N2CCC(CN3CCC(c4c[nH]c5ccccc45)CC3)CC2)cc1OC` [TCMDC-139944]: the “% Inhibition” value is recorded as -13.45%. Consider `CC(C)(C)c1ccc(NC(=O)c2cccc(CN3CCCN(CC4CCCCC4)CC3)c2)cc1` [TCMDC-135980], for which the “% Inhibition” value came to -75.44%.

Consider `Cc1ccc(-n2c(C)nc3c(Nc4ccc(-c5ccncc5)cc4)ncnc32)c(C)c1` [TCMDC-136289], for which the “% Inhibition” value is listed as 103.3%. Under `C=C[C@H]1CN(CCCCCCC)CC[C@H]1CC(=O)Nc1cnnc2ccc(OC)cc12` [TCMDC-139791] stands 45.94%; under `Cc1cccc2nc(-c3ccc(-c4ccc(CNCc5cccc(N)c5)cc4)cc3)[nH]c12.O=C(O)C(F)(F)F` [TCMDC-132938], -30.59%.

Take `O=C(NCCCCN1CCN(c2nsc3ccccc23)CC1)c1ccccc1C(=O)NCCCCN1CCN(c2nsc3ccccc23)CC1` [TCMDC-137241]: the “% Inhibition” value is reported as 54.48%. In the case of `c1ccc(C2CCC(N3CCC(N4CCCC4)CC3)CC2)cc1` (stereo not drawn) [TCMDC-124349], the “% Inhibition” value was determined as 3.112%.

As to `CC(C)c1ccc(NC(=O)N[C@H]2CCN(CCCCCNC(=O)/C=C/c3ccc(Cl)c(Cl)c3)C2)cc1` [TCMDC-139510], the “% Inhibition” value was 104.6%. Take `Cc1[nH]n(-c2cccc(Cl)c2)c(=O)c1-c1ccc(Cl)cc1` [TCMDC-123495]: the “% Inhibition” value is -44.23%.

Regarding `Cc1cccc2nc(-c3ccc(-c4cccc(NC(=O)c5cncn5C)c4)s3)[nH]c12` [TCMDC-137068], the “% Inhibition” value stood at 78.66%. On to `CS(=O)(=O)c1ccc(-c2cc(C(F)(F)F)nc(N[C@@H]3CCCC[C@H]3OCc3ccccc3)n2)cc1` [TCMDC-138567], for which the “% Inhibition” value turned out to be -4.461%. As for `Fc1cccc(C=NNc2ccnc3cc(Cl)ccc23)c1` [TCMDC-123966], the figure is -20.4%; as for `O=C1OC(c2ccccc2)(c2ccccn2)CN1C1CCN(Cc2cccn2-c2ccc(Cl)cc2)CC1` (stereo not drawn) [TCMDC-134418], 32.68%; as for `CN1CCN(c2ccc(-c3cc(-c4cc(F)c(F)c(F)c4)cnc3N)cc2)CC1` [TCMDC-133345], -8.308%.

In the case of `Cc1cc2nc(-c3ccc(C(=O)NCc4ccc(C(C)(C)C)cc4)cc3)[nH]c2cc1C` [TCMDC-140433], the “% Inhibition” value is listed as -24.96%. As to `CCc1cc(Br)c(CNCCCNc2cc(=O)c3ccccc3[nH]2)s1` [TCMDC-140745], the “% Inhibition” value is -24.29%. For the compound `CCN(CC)CCCNc1nccc(N(C)c2ccc(NC(=O)Nc3cc(C(F)(F)F)ccc3F)cc2)n1` [TCMDC-141634], the “% Inhibition” value is 97.67%. Regarding `c1cc(Cc2ccc(Nc3c4ccccc4nc4ccccc34)cc2)cc(Nc2c3ccccc3nc3ccccc23)c1` [TCMDC-137793], the “% Inhibition” value was determined as 84.71%. On to `CCNc1cc(C)nc(Nc2ccc(C)cc2)n1` [TCMDC-134007], for which the “% Inhibition” value was 5.581%. Under `CCCN(CCC)S(=O)(=O)c1ccc(C(=O)Nc2nc3ccc(-c4cc(=O)[nH]c(Nc5ccccc5Cl)n4)cc3[nH]2)cc1` [TCMDC-135852] stands -12.1%. `COc1cc2nc(NCCCN3CCCCC3)nc(NCc3ccccc3)c2cc1OC` [TCMDC-132012]: the “% Inhibition” value is recorded as 112.9%. Consider `CCCN(Cc1nnc(-c2ccco2)o1)C(=O)C1CCCN(C(=O)c2ccc(Cl)cc2)C1` (stereo not drawn) [TCMDC-125334], for which the “% Inhibition” value was -4.25%.
